Screens: PubChem, several laboratories
CYP2C9 inhib: blocks human cytochrome P450 2C9; P11712; CYP2C9 Supersomes, luciferin-H conversion, luminescence; inhibition, % at 5 µM; 96,000 tested, 20% active; AID 777;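 active means blocking of liver enzyme CYP2C9 beyond about 50% at 5 µM, limit read from the data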
CYP2C19 activ: activators of human cytochrome P450 2C19; recombinant CYP2C19, luciferin-H EGE luminescence; active compounds read high; 0 = fully inhibited enzyme, 1 = untreated enzyme; activation factor at 5 µM; 96,000 tested, under 10 active;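 active means activation factor of at least 2 at 5 µM in the primary screen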;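 further: 0 = wells with 2.5 mM tranylcypromine and 1 = vehicle-only wells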
Target sequence (P33261 whole entry, looked up): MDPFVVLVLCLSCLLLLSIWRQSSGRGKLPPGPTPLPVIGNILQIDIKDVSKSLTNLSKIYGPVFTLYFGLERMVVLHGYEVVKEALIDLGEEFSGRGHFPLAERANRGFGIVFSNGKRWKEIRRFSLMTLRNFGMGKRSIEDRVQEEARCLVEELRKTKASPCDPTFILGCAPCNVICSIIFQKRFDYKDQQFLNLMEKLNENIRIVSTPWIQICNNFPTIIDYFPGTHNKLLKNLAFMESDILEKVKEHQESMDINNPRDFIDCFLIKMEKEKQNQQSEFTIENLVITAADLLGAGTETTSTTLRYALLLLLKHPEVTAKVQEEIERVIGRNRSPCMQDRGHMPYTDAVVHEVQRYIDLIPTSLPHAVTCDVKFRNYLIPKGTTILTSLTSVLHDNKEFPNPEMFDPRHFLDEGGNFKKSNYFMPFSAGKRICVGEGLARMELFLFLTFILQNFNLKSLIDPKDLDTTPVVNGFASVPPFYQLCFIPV
CYP2C19 inhib: blocks human cytochrome P450 2C19 | P33261 | CYP2C19 Supersomes, luciferin-H EGE luminescence, 30 min | inhibition, % at 5 µM | 96,000 tested, 21% active | AID 778;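 active means CYP2C19 inhibition above a set limit at 5 µM in the primary screen, cut at about 50% in these data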;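 further: plate controls were negative control wells for no effect and 2.5 mM tranylcypromine positive control for full effect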
Cav32 inh: inhibitors of human Cav3.2 T-type calcium channel; 100,000 tested, 4% active; AID 449739; Cav3.2-expressing cells, Fluo-4 calcium fluorescence FDSS; active compounds read low; B-score at 10 µM; O95180;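 active means single-dose well whose peak fluorescence ratio is a statistical outlier from its plate by either plate-standardised score or position-corrected B-score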
CYP2C9 act: CYP2C9 (human) activation | recombinant CYP2C9, luciferin-H conversion, luminescence; active compounds read high; factor 1 = untreated enzyme, 0 = blocked | 96,000 tested, 1.4% active | P11712 | AID 1024 | activation factor at 5 µM;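 active means activation factor of 2 or more for CYP2C9 at a 5 µM dose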;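 further: 0 = sulfaphenazole-blocked wells and 1 = vehicle-only wells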
* = called active by the depositor; . = no result shown. Rows were chosen to be rich in hits. Some 27% of all compounds tested hit in one or more screens of this group.

SMILES | CYP2C9 inhib | CYP2C19 activ | CYP2C19 inhib | Cav32 inh | CYP2C9 act
O=C(CN1CCC(NC(=O)c2cccc(F)c2)CC1)NCc1ccccc1F | 0.8 | 0.9 | 8.5 | . | 1
CCNc1ccc2noc3c2c1C(=O)c1ccccc1-3 | . | . | . | -1.4 | .
CC(C)(C)OC(=O)CNC(=O)c1[nH]cnc1C(=O)Nc1ccc(Cl)cc1 | . | . | . | 1.2 | .
Clc1ccc(SCCCCn2cncn2)cc1 | 75.5* | 0 | 97.7* | -0.0819 | 0.2
O=C(NCc1ccco1)c1cc2nc(-c3cccs3)cc(C(F)(F)F)n2n1 | 56.5* | 0.7 | 30.6 | -0.0515 | 0.4
COc1cc(C2=NOC(C(=O)NCc3ccc(F)cc3)C2)cc(OC)c1OC (stereo unspecified) | -60.9 | 0.3 | 69.4* | . | 1.6
CCOc1ccc(N=Nc2c(=O)[nH]n3c(=O)cc(C)[nH]c23)cc1 | 31.4 | 0.4 | 63.3* | 0.314 | 0.7
CC(C)CNS(=O)(=O)c1ccc(CCC(=O)N2CCN(Cc3ccc4c(c3)OCO4)CC2)cc1 | . | . | . | 0.132 | .
Cn1c(SCC(=O)N2CCN(c3ccccc3)CC2)nnc1-c1ccccc1 | 3.9 | 1 | 1.0 | -1.06 | 1
CCc1nc(N2CCOCC2)c(C#N)c2c1COC(C)(C)C2 | 11.9 | 0.4 | 59.7* | -0.073 | 0.9
CCOC(=O)c1c(NC(=O)c2cccs2)sc(C(=O)N(C)C)c1C | 77.0* | 0.4 | 57.6* | 0.231 | 0.2
Cc1ccc(/C=c2/sc3n(c2=O)CCCN=3)o1 | . | . | . | -0.0998 | .
Cc1cccc(C(=O)NCC2CCCO2)c1 (stereo unspecified) | . | . | . | -0.338 | .
N[C@@H](Cc1ccccc1)c1nnc(SCc2ccccc2Cl)o1 | 36.3 | 0.2 | 78.9* | -1.54 | 0.6
O=C(Cn1c(=O)sc2ccccc21)Nc1ccccc1C(=O)O | 85.0* | 1.1 | -12.6 | -0.0085 | 0.2
CCC1Oc2ccc(C)cc2N(Cc2cccc(C)c2)C1=O (stereo unspecified) | 20.8 | 0.8 | 19.0 | -2.92 | 0.8
COc1ccc(OCCn2cncn2)cc1 | -12.6 | 1 | -1.6 | 0.698 | 1.1
Cc1ccc(NC(=O)CSc2nccn2Cc2ccccc2)cc1C | -95.6 | 0.7 | 34.4 | -7.96* | 2*
COc1ccc(-c2nc(CSCC(=O)NCc3ccc4c(c3)OCO4)c(C)o2)cc1 | 89.2* | 0 | 95.3* | 1.26 | 0.1
Cc1nccn1CC(=O)O | -1.3 | 0.9 | 10.8 | 0.382 | 1
Clc1ccc(C2C3=C(Nc4ncnn42)c2ccccc2CC3)cc1 (stereo unspecified) | 68.8* | 0.2 | 79.7* | -0.663 | 0.3
Cc1sc2nc(SCc3nnc(-c4cccs4)o3)n(C3CCCC3)c(=O)c2c1C | 82.8* | 0.7 | 26.5 | -3.52 | 0.2
CC(=O)c1c(C)nn(C(=O)N2CCOCC2)c1C | -2.4 | 1 | -4.5 | 0.0351 | 1
COc1cc(CC(=O)Nc2nccs2)cc(OC)c1OC | 40.7 | 0.2 | 79.8* | 0.107 | 0.6
CC(C)C(NC(=O)CNC(=O)OC(C)(C)C)C(=O)NCc1ccccc1 (stereo unspecified) | -6.7 | 0.7 | 31.9 | 0.57 | 1.1
SMILES | CYP2C9 inhib | CYP2C19 activ | CYP2C19 inhib | Cav32 inh | CYP2C9 act
COC(=O)c1ccc(C2CC(=O)Nc3cc(OC)c(OC)c(OC)c32)cc1 (stereo unspecified) | 87.9* | 0.1 | 93.3* | 0.275 | 0.1
COc1ccc(NS(=O)(=O)c2ccc3oc(Nc4ccc5c(c4)OCCO5)nc3c2)cc1 | 96.3* | 0.5 | 51.3* | -0.594 | 0
COc1ccc(C2/C(=C(\O)c3ccc4c(c3)OCCO4)C(=O)C(=O)N2CCCN(C)C)c(OC)c1 (stereo unspecified) | 3.5 | 1 | 1.6 | 0.163 | 1
O=C(CCNc1ccc(F)c(Cl)c1)c1ccco1 | 19.5 | 0.7 | 32.5 | -1.62 | 0.8
CCc1c(C(C)S(=O)(=O)c2ccc(C)cc2)[nH]c(=O)n1-c1ccc(OC(F)(F)F)cc1 (stereo unspecified) | 4.5 | 0.8 | 16.4 | 0.136 | 1
O=C(CNS(=O)(=O)c1ccc(F)cc1)Nc1ccc(C(F)(F)F)cc1 | 55.0* | 0.4 | 64.6* | -3.03 | 0.4
Cc1cccc(C(=O)NC(=S)Nc2ccc(S(=O)(=O)N(C)c3ccccc3)cc2)c1 | 66.1* | 0.7 | 30.6 | . | 0.3
Fc1ccc(-c2[nH]ncc2-c2nnnn2-c2ccccc2)c(F)c1 | 51.3* | 0.1 | 90.6* | 2.66 | 0.5
O=c1[nH]n(-c2ccc(Cl)cc2)c(=O)c(Cl)c1Cl | 22.5 | 1.1 | -6.8 | 0.148 | 0.8
CCn1cc(C(=O)NC2CCC(C)CC2)c(=O)c2cc(S(=O)(=O)N3CCCCC3)ccc21 (stereo unspecified) | 39.2 | 0.9 | 6.0 | -7.18* | 0.6
Cc1cc(-c2nc3c4c5c(sc4[nH]c(=O)n3n2)CCC5)c(C)o1 | 50.7* | 1.1 | -11.7 | -0.453 | 0.5
CCOC(NC(=O)c1ccccc1)C(NC(=O)c1ccccc1)OCC (stereo unspecified) | 16.0 | 0.5 | 53.0* | . | 0.8
O=C(CSc1nnc(-c2ccco2)n1CC1CCCO1)c1ccc(F)cc1 (stereo unspecified) | -8.9 | 0.6 | 38.6 | 0.619 | 1.1
Cc1noc(C)c1COC(=O)c1ccc2ccccc2n1 | 17.9 | 0.9 | 5.6 | 0.139 | 0.8
COc1ccc2nc(NC(=O)C(NS(=O)(=O)c3cccc4nsnc34)C(C)C)sc2c1 (stereo unspecified) | 74.1* | 0.6 | 40.7 | . | 0.3
CCOC(=O)c1c(NC(=O)CC)sc(C(=O)N2CCCCC2)c1C | 56.9* | 0.3 | 74.8* | -0.117 | 0.4
CC1CC(C)CN(c2ccc(C(=O)OCC(=O)NC3CCCc4ccccc43)cc2[N+](=O)[O-])C1 (stereo unspecified) | 52.4* | 0.8 | 21.8 | -3.96 | 0.5
O=C1CC(=Nc2ccccc2)NN1c1ccccc1 | 84.3* | 0.6 | 35.7 | 1.15 | 0.2
Cc1ccc(NCC(=O)N/N=C/c2cc3ccccc3nc2Cl)cc1 | 53.7* | 0.7 | 29.8 | . | 0.5
C(=N\N1CCN(Cc2cccc3ccccc23)CC1)/c1ccco1 | -26.0 | 0.5 | 50.0* | -2.12 | 1.3
O=C(CCNc1cc(Cl)cc(Cl)c1)c1ccco1 | 46.5 | 0.4 | 60.9* | -4.2 | 0.5
COc1cccc(C(=O)N2CCN=C2SCc2cccnc2)c1OC | 41.9 | 0.1 | 86.3* | 0.096 | 0.6
CN(CCc1ccccn1)c1ncnc2[nH]ncc12 | 2.6 | 0.9 | 12.1 | 0.0868 | 1
COc1cccc(C2NC(=O)NC(C)=C2C(=O)OCCSC)c1OC (stereo unspecified) | . | . | . | -0.0134 | .
CCn1c(N2CCN(C(=S)NC)CC2)nc2ccccc21 | 32.6 | 0.3 | 65.5* | 1.35 | 0.7
O=C1c2ccccc2-c2onc3ccc(NCc4ccco4)c1c23 | 87.9* | 0.4 | 55.2* | -4.13* | 0.1
